Measured values reported in PubChem BioAssay AID492949 (National Center for Advancing Translational Sciences (NCATS), 2010).
Records with an inconclusive call do not appear. The source made the active and inactive calls. Calls follow the shape of the dose curve; as a rule, active = well fitted activation curve with a large enough effect; inconclusive = small, poorly fitted or top-dose-only effect; inactive = no such curve, though single readings can be large or run the other way.

target: Relaxin receptor 1 (Homo sapiens) (UniProt Q9HBX9); experiment: qHTS Assay for Agonists of the Relaxin Receptor RXFP1: THP1 Hit Validation; settings: THP1-RXFP1 cells, cAMP TR-FRET, 30 min; series mostly up to 115 µM; activation: at the top concentration; also: nearly all actives have a fitted effect of over 60% in size;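 as to activation: 0% = buffer alone basal and 100% = 29 nM porcine relaxin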
In short: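 THP1 cells stably expressing RXFP1 were exposed to compounds for 30 min at 37C with PDE4 inhibitor Ro 20174. Lysate cAMP was read by HTRF, normalized to buffer and 29 nM porcine relaxin, with Hill-fit EC50.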
Potency is read from the fitted curve at half-maximal effect.

Chain of Relaxin receptor 1 (Homo sapiens) (Q9HBX9 whole entry, looked up): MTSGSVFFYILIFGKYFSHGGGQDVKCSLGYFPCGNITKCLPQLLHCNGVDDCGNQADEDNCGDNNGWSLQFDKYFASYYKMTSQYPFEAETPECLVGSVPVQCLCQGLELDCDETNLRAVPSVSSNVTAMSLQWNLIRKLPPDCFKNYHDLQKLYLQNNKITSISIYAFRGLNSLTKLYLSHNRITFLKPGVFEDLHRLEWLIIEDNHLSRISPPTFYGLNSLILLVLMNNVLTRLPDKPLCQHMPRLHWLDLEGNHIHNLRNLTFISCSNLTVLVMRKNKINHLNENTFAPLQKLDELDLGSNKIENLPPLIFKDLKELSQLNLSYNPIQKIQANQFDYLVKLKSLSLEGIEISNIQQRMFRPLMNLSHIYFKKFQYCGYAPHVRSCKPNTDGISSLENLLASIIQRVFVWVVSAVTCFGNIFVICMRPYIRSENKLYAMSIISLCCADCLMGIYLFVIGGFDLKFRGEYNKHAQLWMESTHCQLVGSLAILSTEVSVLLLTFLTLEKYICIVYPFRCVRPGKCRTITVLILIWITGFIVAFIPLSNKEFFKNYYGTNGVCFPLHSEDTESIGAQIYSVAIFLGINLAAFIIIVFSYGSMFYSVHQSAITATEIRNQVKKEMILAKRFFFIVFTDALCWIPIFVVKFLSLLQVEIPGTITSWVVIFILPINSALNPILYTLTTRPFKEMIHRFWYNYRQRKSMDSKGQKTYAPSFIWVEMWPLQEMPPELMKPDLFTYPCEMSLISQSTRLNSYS

Potency, active:
CC1(C)O[C@@H]2[C@H](O1)[C@@H](COS(=O)(=O)O)O[C@H]2n1cnc2c(N)ncnc21 5.48 µM
Cn1c(=O)c(C(=O)COc2ccc(C#N)cc2)c(N)n(Cc2ccccc2)c1=O 8.7 µM
CCc1cc2c(=O)nc3n(c2s1)Cc1ccccc1/C3=C(/O)c1cccc([N+](=O)[O-])c1 0.87 µM
CCCN(CCC)S(=O)(=O)c1cc(CN2C(=O)c3cccnc3C2=O)ccc1OC 24.5 µM
Cc1ccccc1OCC(=O)Nc1sc(C(=O)Nc2cccc(C)c2C)c(C)c1C#N 7.74 µM
COc1ccc(S(=O)(=O)N2CCOCC2)cc1NC(=O)CSc1nnc2ccccn12 6.9 µM
S=c1nc[nH]c2c1[nH]c1ccccc12 7.74 µM
NC(=S)c1cc2ccc(O)cc2oc1=O 4.88 µM
COC(=O)Cn1cnc2c(C#N)c3n(c2c1=O)CCCCC3 8.7 µM
CCCC(=O)Nc1ncnc2c1ncn2[C@@H]1O[C@@H]2OP(=O)(O)OC[C@H]2[C@H]1OC(=O)CCC 0.69 µM
CC1(C)Cc2c(sc3c2c2ncnn2c2nnc(SCC(=O)NCc4ccco4)n32)CO1 5.49 µM
COc1ccccc1NC(=O)CCCc1nnc2n(C)c(=O)c3sccc3n12 15.4 µM
CC1(C)Cc2nc3sc4c(SCC(=O)NC(c5ccccc5)c5ccccc5)ncnc4c3cc2CO1 3.88 µM
O=C(Nc1cc(S(=O)(=O)N2CCOCC2)ccc1N1CCOCC1)c1cn2ccccc2n1 8.7 µM
O=c1c2ccccc2cnn1Cc1n[nH]c(=S)n1-c1ccc(F)c(Cl)c1 12.3 µM
O=C(Cn1cnc2c(nnn2-c2ccc(F)cc2)c1=O)NCC1CCCO1 (stereo not drawn) 8.7 µM

activation, inactive:
Cc1cccc(C(=O)Nc2ccccc2C(=O)NCc2ccco2)c1 -5.04% [at 125 µM]
O=C(O)CNC(=O)c1ccccc1NC(=O)c1ccco1 -4.65% [at 125 µM]
COc1ccc(/C=C2/SC(=O)N(CC(=O)Nc3cc(C)on3)C2=O)cc1OC -94.2%
CC(=O)C1C(c2ccccc2)c2c(noc2C)CC1(C)O (stereo not drawn) 3.3%
CC1CCCCN1C(=O)c1ccccc1NC(=O)c1ccco1 (stereo not drawn) -1.74% [at 125 µM]
O=C(Nc1ccccc1C(=O)NCc1ccco1)c1ccccc1 7.28% [at 125 µM]
Cc1ccc(CN(C)C(=O)c2ccc3c(c2)NC(=O)CS3)o1 -37.7%
O=C(Nc1ccccc1C(=O)NC1CCCCC1)c1ccco1 3.46% [at 125 µM]
O=C(Nc1ccccc1C(=O)NCCc1ccccc1)c1ccco1 3.22% [at 125 µM]
O=C(O)c1ccc(CN2C(=O)c3ccc(C(=O)O)cc3C2=O)cc1 -0.984%
CCN(CC)C(=O)c1cc(Cl)ccc1NC(=O)c1ccco1 -2.97% [at 125 µM]
CC(C)c1ccccc1NC(=O)c1ccccc1NC(=O)C1CCCCC1 -0.0827% [at 125 µM]
CN(C)c1ccc2nc3c(=O)[nH]c(=O)nc-3n(CC(O)C(O)C(O)CO)c2c1 (stereo not drawn) -8.95%
C=CCSc1nc2c(c(=O)[nH]1)C(C(C)C)C(C#N)=C(N)O2 (stereo not drawn) -4.28%
O=C(Nc1ccccc1C(=O)NCc1ccc(Cl)cc1)c1ccco1 10.3% [at 125 µM]
O=C(Nc1ccccc1C(=O)Nc1ccccc1)c1ccco1 11.7% [at 125 µM]
C[C@H](Cc1ccccc1)Nc1ncnc2c1ncn2[C@@H]1O[C@H](CO)[C@@H](O)[C@H]1O -0.0159%
O=C(Nc1ccccc1)c1ccccc1NC(=O)C1CCCCC1 -4.77% [at 125 µM]
Cc1cc(C)c(NC(=O)CS(=O)CC(=O)Nc2ccc(F)cc2F)c(C)c1 (stereo not drawn) -5.33%
COc1ccc(OC)c(CNC(=O)C2CCN(C(=O)N(C)C)CC2)c1 -4.27%
NC(=O)c1ccccc1NC(=O)CC12CC3CC(CC(C3)C1)C2 8.88% [at 125 µM]
CN(Cc1ccccc1)C(=O)c1ccccc1NC(=O)c1ccco1 -1.61% [at 125 µM]
